Experimental findings from PubChem BioAssay (NCATS) are described below.

In experiment [1] the target is Estrogen receptor (Homo sapiens) (UniProt P03372). Briefly: qHTS assay for small molecule antagonists of estrogen receptor alpha signaling (AID 588513; active = well fitted curve in the direction sought with a large enough effect in the signal ratio, with a control signal flat, not every such curve was filed as active; the % refers to the signal ratio; also: % is scaled to controls: 0 for no effect and ±100 for the full control effect). The method in brief: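 Beta-lactamase reporter, antagonist mode, HEK 293 GripTite cells; 0.5nM E2 stimulus, 18 h, 37 C; CCF4 dye 2 h RT; fluorescence. IC50 and efficacy from Hill fits, normalized to E2 and DMSO.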
Estrogen receptor (Homo sapiens), sequence (P03372 whole entry, looked up): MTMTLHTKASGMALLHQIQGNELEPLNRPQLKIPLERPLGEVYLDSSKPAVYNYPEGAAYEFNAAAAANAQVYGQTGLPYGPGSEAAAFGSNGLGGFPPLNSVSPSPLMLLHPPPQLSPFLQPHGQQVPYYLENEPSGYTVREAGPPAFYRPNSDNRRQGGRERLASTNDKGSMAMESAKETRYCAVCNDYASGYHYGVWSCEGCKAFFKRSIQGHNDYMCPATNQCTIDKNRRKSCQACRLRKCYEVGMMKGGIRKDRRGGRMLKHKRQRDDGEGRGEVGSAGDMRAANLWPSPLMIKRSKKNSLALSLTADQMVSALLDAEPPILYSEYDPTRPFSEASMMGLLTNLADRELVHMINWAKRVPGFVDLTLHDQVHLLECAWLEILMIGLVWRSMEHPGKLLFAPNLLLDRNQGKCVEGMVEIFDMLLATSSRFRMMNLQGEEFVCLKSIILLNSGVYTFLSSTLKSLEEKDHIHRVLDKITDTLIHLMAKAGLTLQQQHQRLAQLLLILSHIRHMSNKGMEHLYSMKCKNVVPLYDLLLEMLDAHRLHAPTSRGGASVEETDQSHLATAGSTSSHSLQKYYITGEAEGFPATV

The target is the same in experiment [2]. Nature of the experiment: qHTS assay for small molecule agonists of estrogen receptor alpha signaling (AID 588514).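 Also: 0% = vehicle only and 100% = reference agonist; nearly all actives have a fitted effect of over 70% in size.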 The method in brief:
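ER-alpha-UAS-bla GripTite HEK293 cells, 5000/well in 2% charcoal/dextran-stripped FBS medium, treated with compound titrations 18 h at 37 C. CCF4 beta-lactamase read by fluorescence after 2 h RT; normalised to 20 nM 17-beta-estradiol (100%) and DMSO (0%), Hill fit for EC50 and efficacy.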

For experiment [3], the target named is Peroxisome proliferator-activated receptor delta (Homo sapiens) (UniProt Q03181). Briefly: qHTS assay for small molecule agonists of peroxisome proliferator-activated receptor delta signaling (AID 588534).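 Also: 0% = DMSO basal wells and 100% = positive control agonist at 10 µM.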 The method in brief:
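Cells carrying a PPAR-delta beta-lactamase reporter were treated with compounds for 18 h at 37 °C in agonist mode. CCF4 fluorescence was read after 2 h; EC50 and efficacy from Hill fits.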

Experiment [4] deals with Peroxisome proliferator-activated receptor gamma (Homo sapiens) (UniProt P37231). Nature of the experiment: qHTS assay for small molecule antagonists of peroxisome proliferator-activated receptor gamma signaling (AID 588537; active = well fitted inhibition curve with a large enough effect in the signal ratio, with a control signal flat, not every such curve was filed as active; the % refers to the signal ratio;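 also: reporter cells co-stimulated with 50 nM rosiglitazone agonist during compound treatment; % of control where 0% means no effect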). The gist of the method: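 Antagonist mode, beta-lactamase reporter in HEK293; charcoal/dextran FBS 1%; 3000 cells/well, 37 C 6-6.5 h; cpd titration + rosiglitazone 50 nM final, 16 h 37 C; CCF4, 2 h RT; 460/530 nm; Hill fit → IC50, efficacy.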
Peroxisome proliferator-activated receptor gamma (Homo sapiens), sequence (P37231 whole entry, looked up): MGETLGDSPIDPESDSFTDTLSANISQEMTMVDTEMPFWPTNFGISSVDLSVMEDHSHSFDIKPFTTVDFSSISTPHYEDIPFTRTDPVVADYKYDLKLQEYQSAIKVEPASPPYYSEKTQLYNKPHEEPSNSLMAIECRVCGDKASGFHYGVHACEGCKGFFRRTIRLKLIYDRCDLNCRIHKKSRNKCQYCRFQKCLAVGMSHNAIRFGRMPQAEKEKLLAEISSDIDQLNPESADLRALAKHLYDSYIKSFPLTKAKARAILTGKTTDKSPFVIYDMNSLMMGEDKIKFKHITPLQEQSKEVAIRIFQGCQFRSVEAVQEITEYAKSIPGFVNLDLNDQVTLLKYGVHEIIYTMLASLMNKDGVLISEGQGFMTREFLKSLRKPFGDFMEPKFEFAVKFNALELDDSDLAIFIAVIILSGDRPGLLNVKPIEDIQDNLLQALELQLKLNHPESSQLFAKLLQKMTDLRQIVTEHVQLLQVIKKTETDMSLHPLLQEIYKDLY

Experiment [5] concerns the target Vitamin D3 receptor (Homo sapiens) (UniProt P11473). Nature of the experiment: qHTS assay for small molecule antagonists of vitamin D receptor signaling (AID 588541).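 Also: receptor activated by calcitriol during compound treatment; series mostly up to about 77 µM; % is scaled to controls: 0 for no effect and ±100 for the full control effect.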 The gist of the method:
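Antagonist-mode beta-lactamase reporter assay: HEK293T VDR-UAS-bla cells were exposed to titrated compound alongside 1-alpha,25-dihydroxyvitamin D3 at 3 nM final for 16 h. Values were normalized to the 50 nM agonist control and DMSO basal, with IC50 and efficacy from Hill equation fits.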

Experiment [6] has as its target Thyroid hormone receptor beta (Homo sapiens) (UniProt P10828). Briefly: qHTS assay for small molecule agonists of thyroid hormone receptor beta signaling (AID 588545).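 Also: 0% = DMSO only and 100% = 10 nM T3.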 The gist of the method: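 Beta-lactamase reporter activity under TR response element control is measured in HEK 293 cells after 18 hrs compound exposure. Signal is ratiometric CCF4 fluorescence, 460/530 nm.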

Experiment [7] is described as follows: qHTS assay for small molecule antagonists of retinoid X receptor alpha signaling (AID 588546; active = well fitted inhibition curve with a large enough effect in the signal ratio, with a control signal flat, not every such curve was filed as active; the % refers to the signal ratio;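 also: cells stimulated with 9-cis-retinoic acid as agonist; % is scaled to controls: 0 for no effect and ±100 for the full control effect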). To be noted: HEK293T RXRa-UAS-bla, beta-lactamase ratio, antagonist mode; measured here: W530 green channel, cytotoxicity proxy. The method in brief:
(§1)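 Beta-lactamase reporter inhibition, read as CCF4 fluorescence ratio (ex 405, em 460/530 nm) after 2 h at RT. HEK293T UAS-bla cells, 2500/well, were stimulated with 9-cis-RA at 500 or 100 nM final alongside test compound for 18 h at 37 C.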

The target of experiment [8] is Retinoic acid receptor RXR-alpha (Homo sapiens) (UniProt P19793). The experiment is described as above. To be noted: HEK293T RXRa-UAS-bla, beta-lactamase ratio, antagonist mode. The method in brief: as §1
Retinoic acid receptor RXR-alpha (Homo sapiens), sequence (P19793 whole entry, looked up): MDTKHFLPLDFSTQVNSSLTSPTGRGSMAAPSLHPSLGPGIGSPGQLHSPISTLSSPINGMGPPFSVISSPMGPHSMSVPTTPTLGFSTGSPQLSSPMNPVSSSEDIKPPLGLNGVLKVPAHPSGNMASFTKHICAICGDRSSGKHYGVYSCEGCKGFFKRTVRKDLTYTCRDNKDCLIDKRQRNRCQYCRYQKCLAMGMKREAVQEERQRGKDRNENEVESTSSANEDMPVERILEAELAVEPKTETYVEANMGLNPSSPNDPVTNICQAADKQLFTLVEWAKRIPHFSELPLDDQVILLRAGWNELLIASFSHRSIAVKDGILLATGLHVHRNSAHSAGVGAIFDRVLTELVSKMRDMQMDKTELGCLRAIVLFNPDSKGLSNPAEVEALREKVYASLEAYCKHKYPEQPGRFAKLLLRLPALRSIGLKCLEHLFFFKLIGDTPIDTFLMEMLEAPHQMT
Experiment [9] is described as follows: qHTS assay for small molecule activators of the p53 signaling pathway (AID 651743; active = well fitted activation curve with a large enough effect in the signal ratio, not every such curve was filed as active; the % refers to the signal ratio; also: series mostly up to about 92 µM; % of control where 0% means no effect). To be noted: HCT-116 p53RE-bla, beta-lactamase FRET ratio, 16 h; activation: stronger effect = higher value. The gist of the method:
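Read-out is fluorescence intensity from the LiveBLAzer B/G FRET substrate, added for 2 hours at room temperature after HCT-116 p53RE-bla cells had been incubated with compounds for 16 hours at 37 C.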

The nature of experiment [10]: qHTS assay for environmental chemicals that activate the Aryl hydrocarbon Receptor (AhR) signaling pathway (AID 651777; active = well fitted curve in the direction sought with a large enough effect; an effect the other way counts as inactive or inconclusive; also: % of control where 0% means no effect; nearly all actives have a fitted effect of over 15% in size). To be noted: 1A2-DRE human hepatoma cells, luciferase, 24 h; activation: stronger effect = higher value. The gist of the method:
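Luminescence (One-Glo, 30 min, room temperature) reports AhR-driven luciferase in stably transfected human hepatoma cells bearing DRE and CYP1A2 promoter. Cells (1,200/well) were treated with compound for 24 hr at 37 C in qHTS format.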

The target of experiment [11] is Peroxisome proliferator-activated receptor alpha (Homo sapiens) (UniProt Q07869). Briefly: qHTS assay for small molecule agonists of the peroxisome proliferator-activated receptor alpha (PPARalpha) signaling pathway (AID 651778; active = well fitted curve in the direction sought with a large enough effect; an effect the other way counts as inactive or inconclusive; also: % of control where 0% means no effect). The conditions noted are these: PathHunter PPARalpha complementation, chemiluminescence, 6 h; max response: stronger effect = higher value. The method in brief:
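Chemiluminescence from complemented enzyme reported PPARalpha activation in cells after 6 hr of compound treatment at 37 C. The detection reagent was incubated for 60 min at room temperature, and compounds were scored as agonists.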

A short description of experiment [12]: qHTS assay for small molecule agonists of the antioxidant response element (ARE) signaling pathway measured by Nrf2-dependant transcriptional activity - cell viability counter screen (AID 720653; active = well fitted curve in the direction sought with a large enough effect in the repeat runs; an effect the other way counts as inactive or inconclusive; also: % is scaled to controls: 0 for no effect and ±100 for the full control effect). The conditions noted are these: ARE-bla HepG2 viability, CellTiter-Glo ATP luminescence, 16 h; max response: stronger effect = lower value. The method in brief: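 Cytotoxicity counter screen: intracellular ATP quantified by CellTiter-Glo luminescence in the same ARE-bla HepG2 plates, after 16 h compound exposure and a 2 h beta-lactamase substrate step.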

The nature of experiment [13]: qHTS assay for cell viability of HEK293 cells (AID 743288; active = well fitted curve in the direction sought with a large enough effect; an effect the other way counts as inactive or inconclusive; also: % is scaled to controls: 0 for no effect and ±100 for the full control effect; nearly all actives have a fitted effect of over 50% in size). To be noted: ATP luminescence (CellTiter-Glo), 18 h; max response: stronger effect = lower value. The gist of the method: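 Environmental chemicals tested in qHTS format against parental HEK293 cells; 18 h treatment, 37 C; read-out ATP luminescence (CellTiter-Glo), 30 min RT development.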
The nature of experiment [14]: qHTS assay for cell viability of the p53RE-bla HCT-116 cell line (AID 743292; active = well fitted curve in the direction sought with a large enough effect; an effect the other way counts as inactive or inconclusive; also: % is scaled to controls: 0 for no effect and ±100 for the full control effect; nearly all actives have a fitted effect of over 55% in size). The gist of the method: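 ATP-based luminescent viability (CellTiter-Glo, 30 min RT) after 16 h compound treatment at 37 C of p53RE-bla HCT-116 cells, seeded at 4,000 cells/well and rested 5 h before dosing.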
The target of experiment [15] is Peroxisome proliferator-activated receptor gamma (Homo sapiens) (UniProt P37231). Nature of the experiment: qHTS assay for small molecule agonists of peroxisome proliferator-activated receptor gamma signaling (AID 588536; active = well fitted curve in the direction sought with a large enough effect in the signal ratio, with a control signal flat, not every such curve was filed as active; the % refers to the signal ratio;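 also: 0% = DMSO basal wells and 100% = rosiglitazone at 2 µM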). The method in brief: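 Test agents, titrated, stimulated HEK293 UAS-bla cells overnight (16 h, 37 C). Substrate CCF4 was then added for two hours at room temperature before fluorescence reading.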

Experiment [16] can be described thus: qHTS assay for small molecule agonists of retinoid X receptor alpha signaling (AID 588544).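 As to activation: 0% = DMSO basal wells and 100% = reference agonist.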 To be noted: HEK293T RXRa-UAS-bla, beta-lactamase reporter, 18 h; 530 nm emission.
The target of experiment [17] is Retinoic acid receptor RXR-alpha (Homo sapiens) (UniProt P19793). Described as above.
Experiment [18] deals with Thyroid hormone receptor beta (Homo sapiens) (UniProt P10828). Nature of the experiment: qHTS assay for small molecule antagonists of thyroid hormone receptor beta signaling (AID 588547; active = well fitted inhibition curve with a large enough effect in the signal ratio, with a control signal flat, not every such curve was filed as active; the % refers to the signal ratio). To be noted: TR-UAS-bla HEK293, beta-lactamase ratio, antagonist mode, 18 h. The gist of the method:
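Inhibition of T3-driven (0.4nM final) beta-lactamase reporter activity was measured over 0.59 nM to 92 uM compound after 18 h at 37 C. The cells were GripTite HEK293 TR-UAS-bla in charcoal/dextran-stripped serum, with CCF4 ratio read-out and IC50 from Hill fits.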

Experiment [19] is described as follows: qHTS assay for small molecule agonists of the antioxidant response element (ARE) signaling pathway measured by Nrf2-dependant transcriptional activity (AID 720636; active = well fitted curve in the direction sought with a large enough effect in the repeat runs; an effect the other way counts as inactive or inconclusive; also: % of control where 0% means no effect). The method in brief:
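Nrf2-dependent transcription read as ONE-Glo luciferase signal from ARE-luc HepG2 reporter cells after 16 hr compound treatment at 37 C, 5% CO2, in assay medium with 1% dialyzed FBS.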

The target in experiment [20] is Nuclear receptor subfamily 1 group I member 2 (Rattus norvegicus) (UniProt Q9R1A7). Briefly: qHTS assay for small molecule activators of the rat pregnane X receptor (rPXR) signaling pathway (AID 651751; call rule not given here; also: 0% is about no effect). To be noted: rPXR reporter cells, luciferase (One-Glo), 24 h.
Nuclear receptor subfamily 1 group I member 2 (Rattus norvegicus), sequence (Q9R1A7 whole entry, looked up): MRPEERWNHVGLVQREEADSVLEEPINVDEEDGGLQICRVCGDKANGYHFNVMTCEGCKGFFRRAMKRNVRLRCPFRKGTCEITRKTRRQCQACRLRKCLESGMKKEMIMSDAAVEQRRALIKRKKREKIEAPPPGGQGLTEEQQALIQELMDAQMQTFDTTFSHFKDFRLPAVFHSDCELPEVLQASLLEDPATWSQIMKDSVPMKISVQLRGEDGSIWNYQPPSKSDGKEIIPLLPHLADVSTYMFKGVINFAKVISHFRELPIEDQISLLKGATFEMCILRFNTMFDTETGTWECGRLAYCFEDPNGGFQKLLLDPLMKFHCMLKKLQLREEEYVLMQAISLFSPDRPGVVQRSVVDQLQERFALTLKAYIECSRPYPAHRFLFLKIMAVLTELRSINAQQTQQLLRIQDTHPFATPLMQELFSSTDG

“And” between values parts separate entries of the source, which are not always exact repeats. Identical values can stand only once. Inconclusive results are not listed. The source made the active and inactive calls. Unless noted, calls follow the shape of the full dose curve.

Vitamin D3 receptor (Homo sapiens), sequence (P11473 whole entry, looked up): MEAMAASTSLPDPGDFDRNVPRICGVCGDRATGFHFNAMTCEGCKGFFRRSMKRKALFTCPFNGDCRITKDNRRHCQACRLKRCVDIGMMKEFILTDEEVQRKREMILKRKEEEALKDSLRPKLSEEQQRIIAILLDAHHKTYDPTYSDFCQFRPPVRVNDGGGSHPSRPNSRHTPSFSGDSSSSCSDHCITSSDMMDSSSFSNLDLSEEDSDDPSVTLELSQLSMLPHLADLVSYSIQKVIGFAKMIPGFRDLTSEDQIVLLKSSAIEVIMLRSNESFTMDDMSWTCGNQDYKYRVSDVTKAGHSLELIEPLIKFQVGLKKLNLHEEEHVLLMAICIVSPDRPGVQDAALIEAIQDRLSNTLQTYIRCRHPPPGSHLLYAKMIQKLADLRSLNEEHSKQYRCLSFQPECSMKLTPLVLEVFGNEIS
Thyroid hormone receptor beta (Homo sapiens), sequence (P10828 whole entry, looked up): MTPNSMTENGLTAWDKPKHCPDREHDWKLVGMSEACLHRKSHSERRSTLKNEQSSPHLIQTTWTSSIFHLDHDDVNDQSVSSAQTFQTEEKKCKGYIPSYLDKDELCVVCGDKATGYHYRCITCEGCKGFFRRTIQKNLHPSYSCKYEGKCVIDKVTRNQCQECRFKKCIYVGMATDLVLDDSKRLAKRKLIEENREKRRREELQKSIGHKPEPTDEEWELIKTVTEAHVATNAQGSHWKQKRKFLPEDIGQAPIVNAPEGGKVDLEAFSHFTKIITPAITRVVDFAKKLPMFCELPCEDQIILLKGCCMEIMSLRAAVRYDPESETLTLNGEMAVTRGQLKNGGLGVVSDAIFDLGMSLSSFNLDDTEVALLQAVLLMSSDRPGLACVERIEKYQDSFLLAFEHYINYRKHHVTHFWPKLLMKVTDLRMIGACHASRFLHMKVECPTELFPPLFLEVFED
Peroxisome proliferator-activated receptor delta (Homo sapiens), sequence (Q03181 whole entry, looked up): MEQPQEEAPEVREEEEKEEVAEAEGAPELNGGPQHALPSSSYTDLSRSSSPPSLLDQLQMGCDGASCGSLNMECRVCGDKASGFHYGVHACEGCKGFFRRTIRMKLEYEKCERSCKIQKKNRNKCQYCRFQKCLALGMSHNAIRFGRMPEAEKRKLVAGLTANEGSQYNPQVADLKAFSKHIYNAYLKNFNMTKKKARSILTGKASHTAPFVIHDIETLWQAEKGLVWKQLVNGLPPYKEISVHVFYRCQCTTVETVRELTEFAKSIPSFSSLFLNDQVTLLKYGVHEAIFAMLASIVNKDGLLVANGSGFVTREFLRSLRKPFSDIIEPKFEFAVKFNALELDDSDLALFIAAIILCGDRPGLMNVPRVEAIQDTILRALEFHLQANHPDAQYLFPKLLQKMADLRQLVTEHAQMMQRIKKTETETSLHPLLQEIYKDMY
Peroxisome proliferator-activated receptor alpha (Homo sapiens), sequence (Q07869 whole entry, looked up): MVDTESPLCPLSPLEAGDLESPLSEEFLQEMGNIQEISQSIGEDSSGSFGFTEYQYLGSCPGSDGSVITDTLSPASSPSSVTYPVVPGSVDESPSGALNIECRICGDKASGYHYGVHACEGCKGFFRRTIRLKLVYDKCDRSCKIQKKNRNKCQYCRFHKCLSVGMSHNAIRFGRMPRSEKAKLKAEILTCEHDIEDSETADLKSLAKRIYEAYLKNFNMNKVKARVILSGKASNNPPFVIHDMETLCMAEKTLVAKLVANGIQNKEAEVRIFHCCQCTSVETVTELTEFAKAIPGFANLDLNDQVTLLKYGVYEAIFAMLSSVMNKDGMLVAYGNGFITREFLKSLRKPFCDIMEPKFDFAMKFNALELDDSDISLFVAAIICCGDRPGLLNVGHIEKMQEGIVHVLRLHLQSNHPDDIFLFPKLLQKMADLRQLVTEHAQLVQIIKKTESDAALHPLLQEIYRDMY

Consider `CC1CCCCC1NC(=O)Nc1ccccc1` (stereo not drawn), for which the Potency result in experiment [1], in experiment [2], in [4], in [5], in experiment [6] and in experiment [14] was “inactive” in each case. In addition, the call in experiment [3] was inactive. In addition, the max response in experiment [7] is -4.7%; in [8], -9.04% (inactive); in [11], -0.607% (inactive); in [12], -4.51% (inactive); in experiment [13], -11.4% (inactive). For the same molecule, the values for the activation in experiment [9] and in [10] were 0.836% (inactive) and 6.72% (inactive), respectively.
Take `O=S1OC[C@@H]2[C@H](CO1)[C@@]1(Cl)C(Cl)=C(Cl)[C@]2(Cl)C1(Cl)Cl` (stereo partly drawn): the Potency result in experiment [1], in [2], in [15], in [4], in experiment [5] and in [17] was “inactive” each time. Further, the Potency result in experiment [6], in [19] and in experiment [14] was “inactive” each time. The max response was -0.24% in experiment [16]; 9.73% and 12.8% in experiment [7]; -70.2% (inactive) and -50.2% (inactive) in [8]; -0.211% (inactive) and 0.181% (inactive) in [11]; -3.19% (inactive) and 3.58% (inactive) in [12]; -26.6% (inactive) and -23.3% (inactive) in experiment [13]. Also, in experiment [18], the activity change % (negative = inhibition) is 3.09% (inactive). Besides, the activation in [9] was -3.81% (inactive) and -3.84% (inactive); in experiment [10] it was 0.042% (inactive) and 0.216% (inactive).
For `Cc1cnc(C2=NC(C)(C(C)C)C(=O)N2)c(C(=O)O)c1` (stereo not drawn), the Potency result in [1], in experiment [2], in experiment [15], in experiment [4], in experiment [5] and in experiment [17] was “inactive” throughout. For the same molecule, the Potency entry in [6], in [19] and in [14] was “inactive” in each case. Moreover, the result in experiment [3] was inactive. Further, the max response in [16] is -18.8% and -4.8%; in experiment [7], 8.17%; in [11], -1.29% (inactive) and -1.68% (inactive); in [12], -15.3% (inactive) and 23.5% (inactive); in [13] it was -9.43% (inactive) and 4.33% (inactive); in experiment [20], 5.11% (inactive) and -5.71% (inactive). The activity change % (negative = inhibition) in experiment [18] is -3.72% (inactive) and -20.5% (inactive). For the same molecule, the activation was 0.249% (inactive) and -2.82% (inactive) in experiment [9]; 1.97% (inactive) and -3.27% (inactive) in [10].
As to `CCOP(=O)(SC(C)CC)SC(C)CC` (stereo not drawn), the Potency entry in experiment [1], in experiment [2], in experiment [15], in [4], in experiment [5] and in [17] was “inactive” in each case. For the same molecule, the Potency entry in experiment [6], in experiment [19] and in [14] was “inactive” each time. Further, the max response in experiment [16] was -25%; in experiment [7], -3.17%; in [8] it was -13.8% (inactive); in experiment [11] it was -1.1% (inactive); in [12] it was -6.4% (inactive); in [13] it was -14% (inactive). Further, the max response in experiment [20] was 4.1% (inactive). Besides, the activity change % (negative = inhibition) in experiment [18] was -3.53% (inactive). The activation was -0.0138% (inactive) in [9] and 0.937% (inactive) in experiment [10].
Regarding `COP(=S)(OC)Oc1ccc([N+](=O)[O-])c(C)c1`, the Potency result in experiment [1], in [2], in [15], in experiment [4], in experiment [5] and in [17] was “inactive” in each case. For the same molecule, the Potency result in [6], in experiment [19] and in experiment [14] was “inactive” each time. The result in experiment [3] was inactive. Also, the max response in experiment [16] was -4.53%; in [7] it was -7.02%; in [8], -30.1% (inactive); in experiment [11], -4.6% (inactive); in [12], -3.17% (inactive); in experiment [20], -1.75% (inactive). Further, the activity change % (negative = inhibition) in experiment [18] was 7.88% (inactive). Also, the activation in experiment [9] was -5.64% (inactive).
